# Inconclusive results are not listed. The source made the active and inactive calls. Rule for the calls, unless noted: active = hit-call score of the fitted dose curve at least 0.9, where 1 is the maximum; inactive = score below 0.9.
# Experiments:
# [1] = CCTE_Mundy_HCI_iCellGluta_NOG_NeuriteLength: CCTE's Neurite Outgrowth Assay in iCellGluta cells for Neurite Length, Mundy Lab (AID 2284318; active = hit-call score of the fitted dose curve at least 0.9, where 1 is the maximum)
# In short: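 Automated high-content imaging of betaIII-tubulin (Alexa Fluor-488) and Hoechst-stained cells gave neurite length, normalized to the DMSO baseline.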
# [2] = IUF_NPC1_cytotoxicity_72hr: Cytotoxicity Assessment at 72 hours in the Leibniz Research Institute for Environmental Medicine (IUF) Neural Progenitor Cell Proliferation Assay (NPC1) (AID 2284332; active = hit-call score of the fitted dose curve at least 0.9, where 1 is the maximum;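 note: rising LDH signal means more cytotoxicity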)
# In short: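 Readout is fluorescence from LDH-dependent resazurin conversion, sampled from culture medium after compound contact lasting 72 h. Each well holds one 0.25-0.35 mm human progenitor sphere kept at 37C, 5% CO2 with EGF and FGF.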
# [3] = CCTE_Mundy_HCI_iCellGluta_NOG_NeuriteCount: CCTE's Neurite Outgrowth Assay in iCellGluta cells for Neurite Count, Mundy Lab (AID 2284342; active = hit-call score of the fitted dose curve at least 0.9, where 1 is the maximum;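 note: chemical exposure about 48 hours starting 2 hours after plating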)
# [4] = CCTE_Deisenroth_5AR_NBTE_donor: CCTE's 5alpha-reductase NanoBRET Target Engagement Assay […], Deisenroth Lab (AID 2284319); settings: actives raise or lower the signal
# In short: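 HEK293T cells transiently expressing SRD5A2-NanoLuc, exposed 5 h to chemicals (8 points, 10 nM - 29.9 uM), with testosterone tracer for the final 2 h. Donor luminescence at 460 nm read after Nano-Glo substrate plus extracellular NanoLuc inhibitor; bidirectional fit versus DMSO.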
# SRD5A2 (gene 6716) = experiment: CCTE_Deisenroth_5AR_NBTE_ratio: CCTE's 5alpha-reductase NanoBRET Target Engagement Assay - Ratio, Deisenroth Lab (AID 2284322); settings: actives raise or lower the signal
# In short: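 SRD5A2-NanoLuc HEK293T; cmpd 10 nM-29.9 uM, 3 h preinc + testosterone tracer 2 h; NanoBRET ratio 650/460; bidirectional fit vs DMSO.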
# SERPINA7 (gene 6906) = experiment: CCTE_GLTED_hTBG: CCTE's human Thyroxine-binding Globulin (TBG) Inhibition Assay, Great Lakes Toxicology and Ecology Division (GLTED) Lab (AID 2284343; active = hit-call score of the fitted dose curve at least 0.9, where 1 is the maximum;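 note: active chemicals lower fluorescence versus DMSO baseline by displacing probe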)
# In short: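 Steps: combine TBG with chemical; incubate 2 hours so that disruptors release ANSA; record fluorescence (380 ex, 475 em). Loss of signal was fitted against DMSO controls.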
# TTR (gene 7276) = experiment: CCTE_GLTED_hTTR_0.125uM: CCTE's human Transthyretin (hTTR) Inhibition Assay, with 0.125uM TTR, Great Lakes Toxicology and Ecology Division (GLTED) Lab (AID 2284431);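 note: hits lower the fluorescence signal relative to DMSO baseline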
# In short: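 Activity is defined as decreased ANSA fluorescence (ex 380, em 475) from human transthyretin, 0.125uM, following 2-hour chemical exposure in a cell-free setup, with DMSO as baseline.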
# IYD (gene 389434) = experiment: CCTE_GLTED_hIYD: CCTE's human Iodotyrosine Deiodinase (xIYD) Inhibition Assay, Great Lakes Toxicology and Ecology Division (GLTED) Lab (AID 2284317; active = hit-call score of the fitted dose curve at least 0.9, where 1 is the maximum;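 note: cell-free human IYD enzyme made in baculovirus insect cells; iodide freed from monoiodotyrosine measured by cerium arsenite color change at 420 nm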)
# In short: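 Iodide liberated from monoiodotyrosine by baculovirus-expressed human IYD over 3 h was determined colorimetrically (Sandell-Kolthoff, 420 nm) after Dowex separation; inhibition is loss of signal versus DMSO.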
# [5] = CCTE_Padilla_ZF_Score.General: CCTE's 144 Hour Post-fertilization zebrafish Assay Score for General Malformation, Padilla Lab (AID 2284411)
# In short: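 Malformation, death and hatching were scored at 6 dpf by two blinded observers under a stereo microscope. Embryos were dosed singly from 6-8 hpf in sealed plates of 10% Hanks' at 26C and rinsed on 5 dpf; DMSO baseline.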
# [6] = CCTE_Mundy_HCI_iCellGluta_NOG_NeuronCount: CCTE's Neurite Outgrowth Assay in iCellGluta cells for Neuron Count, Mundy Lab (AID 2284340; active = hit-call score of the fitted dose curve at least 0.9, where 1 is the maximum;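 note: cells fixed about 48 h after compound addition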)
# In short: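 Neuron count read by automated high-content imaging of Hoechst 33342 and betaIII-tubulin/Alexa Fluor-488 labelling in human iPSC glutamatergic neurons. Activity fitted relative to DMSO.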
# [7] = CCTE_Deisenroth_H295R-HTRF_384WELL_ESTRADIOL: CCTE's H295R-HTRF Assay Evaluation of Estradiol Concentration, Deisenroth Lab (AID 2284361); settings: actives raise or lower the signal
# In short: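 Estradiol secreted into medium by H295R adrenocortical cells, quantified by HTRF after 48 h dosing over a nine-point 0.001 - 100 uM final range; gain or loss versus DMSO. Parallel ATP-luminescence viability readout; n=5 experiments.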
# [8] = CCTE_Deisenroth_H295R-HTRF_384WELL_TESTOSTERONE: CCTE's H295R-HTRF Assay Evaluation of Testosterone Concentration, Deisenroth Lab (AID 2284373); settings: actives raise or lower the signal
# In short: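 Testosterone secreted into medium was quantified by direct HTRF immunoassay after a 48 h treatment of H295R adrenocortical cells (nine concentrations, 0.001–100 uM final). Gain or loss fitted relative to DMSO; CellTiter-Glo viability read on same plates.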
# [9] = CCTE_Deisenroth_H295R-HTRF_384WELL_CTOX: Cytotoxicity Assessment in CCTE's H295R-HTRF Assay, Deisenroth Lab (AID 2284380; active = hit-call score of the fitted dose curve at least 0.9, where 1 is the maximum)
# In short: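 Luminescent ATP viability readout (CellTiter-Glo 2.0), multiplexed on plates used for hormone sampling, after 48 h chemical exposure. Human H295R cells; final concentrations 0.001–100 uM in nine steps, technical triplicates, five experiments; DMSO baseline.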
compound,measurement,setting,value
CN(C)C(=N)N=C(N)N,outcome,[1],inactive
same,outcome,[2],inactive
same,outcome,[3],inactive
O=Nc1ccc(Nc2ccccc2)cc1,AC50,[4],23.4 µM (active)
same,AC50,SRD5A2 (gene 6716),75.4 µM (active)
same,AC50,SERPINA7 (gene 6906),15.9 µM (active)
same,AC50,TTR (gene 7276),7.46 µM (active)
O=C1c2ccccc2C(=O)N1SC1CCCCC1,AC50,SERPINA7 (gene 6906),29.4 µM (active)
CC(C)=CCC[C@](C)(O)[C@@H]1CC=C(C)CC1,outcome,[4],inactive
same,outcome,SRD5A2 (gene 6716),inactive
same,AC50,SERPINA7 (gene 6906),19.2 µM (active)
O=C(Oc1ccccc1)c1ccc(O)cc1,AC50,SERPINA7 (gene 6906),12.6 µM (active)
same,AC50,TTR (gene 7276),0.326 µM (active)
BrC1CCC(Br)C(Br)CCC(Br)C(Br)CCC1Br (configuration not stated),outcome,[4],inactive
same,outcome,SRD5A2 (gene 6716),inactive
CCCCCCCCCCCCCOS(=O)(=O)O,AC50,IYD (gene 389434),34.2 µM (active)
same,AC50,[4],50 µM (active)
same,AC50,SRD5A2 (gene 6716),81.8 µM (active)
same,AC50,SERPINA7 (gene 6906),31 µM (active)
same,AC50,TTR (gene 7276),1.6 µM (active)
CCCCCCCCC=O,outcome,[5],inactive
N#Cc1ccc(CC(=NNC(=O)Nc2ccc(OC(F)(F)F)cc2)c2cccc(C(F)(F)F)c2)cc1,outcome,[1],inactive
same,outcome,[2],inactive
same,outcome,[6],inactive
CCCCCCCCCCCCCC(=O)O,AC50,IYD (gene 389434),100 µM (active)
same,outcome,[4],inactive
same,outcome,SRD5A2 (gene 6716),inactive
same,AC50,TTR (gene 7276),1.93 µM (active)
O=c1cc(-c2ccccc2)oc2cc(O)cc(O)c12,AC50,TTR (gene 7276),0.06 µM (active)
CC1CC(OC(=O)c2ccccc2O)CC(C)(C)C1 (configuration not stated),outcome,[4],inactive
same,outcome,SRD5A2 (gene 6716),inactive
O=C(O)c1cn(C2CC2)c2cc(N3CCNCC3)c(F)cc2c1=O,outcome,[5],inactive
O=[N+]([O-])c1cc(C(F)(F)F)ccc1Cl,outcome,[5],inactive
CCCCCCCCCCCCCCCC(=O)OC[C@H](O)[C@H]1OC(=O)C(O)=C1O,AC50,IYD (gene 389434),25.6 µM (active)
same,outcome,[4],inactive
same,outcome,SRD5A2 (gene 6716),inactive
Cc1ccc(S)cc1,AC50,SERPINA7 (gene 6906),1.59 µM (active)
CCn1c2ccccc2c2cc(N)ccc21,outcome,[5],inactive
CCCCCCCCCCCCCCCC(=O)O,AC50,IYD (gene 389434),80.9 µM (active)
CCCCCC(CO)CCC (configuration not stated),outcome,[4],inactive
same,outcome,SRD5A2 (gene 6716),inactive
O=C1OC2(c3cc(Br)c(O)c(Br)c3Oc3c2cc(Br)c(O)c3Br)c2c(Cl)c(Cl)c(Cl)c(Cl)c21,AC50,IYD (gene 389434),23.7 µM (active)
CCCCCCCCCC=O,outcome,[5],inactive
same,AC50,TTR (gene 7276),9.95 µM (active)
CC(C)=CCCC(C)=CCCC(C)=CCO,AC50,TTR (gene 7276),19.9 µM (active)
c1ccc(CCCc2ccccn2)cc1,AC50,SERPINA7 (gene 6906),22.2 µM (active)
CCCCC(CC)COCCC#N (configuration not stated),outcome,[5],inactive
C#C[C@]1(O)CC[C@H]2[C@@H]3CCC4=Cc5oncc5C[C@]4(C)[C@H]3CC[C@@]21C,AC50,[7],38.2 µM (active)
same,AC50,[8],0.362 µM (active)
same,outcome,[9],inactive
CSc1nc(NC2CC2)nc(NC(C)(C)C)n1,AC50,TTR (gene 7276),10.8 µM (active)
CC(C)c1ccc(C(C)C)cc1,outcome,[5],inactive
O=C1CCCCCCCCCCCCCCO1,outcome,[5],inactive
CCN(CC)c1ccc2c(-c3ccccc3C(=O)O)c3ccc(=[N+](CC)CC)cc-3oc2c1,outcome,[4],inactive
same,AC50,SRD5A2 (gene 6716),22.1 µM (active)
CCN(CC)c1ccc(C(=C2C=CC(=[N+](CC)CC)C=C2)c2ccc(S(=O)(=O)O)cc2S(=O)(=O)[O-])cc1,outcome,[4],inactive
same,AC50,SRD5A2 (gene 6716),3.22 µM (active)
